Assay results taken from the supplement of paper PMC12645437, “Orthogonal IMiD-Degron Pairs Induce Selective Protein Degradation in Cells” (ACS Chemical Biology, 2025).
The full ranking holds about 8,300 sequences; the median of “log2 fold change of degron read counts, EGFP-low vs EGFP+ sorted cells (limma voom), compound-induced degradation” is about -1.1, and the highest 2% start at about 3.2. This is one part of a sample in which the highest values are shown more often than they occur.

T1: CRBN, Q96SW2
T1 chain: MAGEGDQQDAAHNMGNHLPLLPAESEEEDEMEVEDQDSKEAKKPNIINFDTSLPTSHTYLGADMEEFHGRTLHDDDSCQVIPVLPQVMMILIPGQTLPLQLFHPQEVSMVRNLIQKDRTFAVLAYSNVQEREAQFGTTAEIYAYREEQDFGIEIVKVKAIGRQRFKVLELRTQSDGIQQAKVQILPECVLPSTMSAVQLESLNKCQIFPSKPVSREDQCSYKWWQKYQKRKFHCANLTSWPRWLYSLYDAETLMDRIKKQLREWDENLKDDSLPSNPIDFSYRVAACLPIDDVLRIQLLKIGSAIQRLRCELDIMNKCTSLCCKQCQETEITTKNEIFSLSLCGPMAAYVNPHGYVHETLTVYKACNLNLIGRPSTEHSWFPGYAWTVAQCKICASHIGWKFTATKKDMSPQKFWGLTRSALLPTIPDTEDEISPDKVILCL


Molecular target: T1, CRBN, Q96SW2
Assay: log2 fold change of degron read counts, EGFP-low vs EGFP+ sorted cells (limma voom), compound-induced degradation; higher = more compound-induced degradation of the degron-EGFP fusion; degrons are variants of IKZF1/3 zinc finger 2; compound dose not given here
Conditions: Jurkat, 18 h
[1] = compound: compound 19 (5-tert-butyl-thalidomide)
[2] = compound: compound 22 (5-morpholino-thalidomide)
[3] = compound: compound 33 (diphenyl IMiD analogue)
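Also: pooled lentiviral library of zinc finger degron-EGFP fusions in mCherry-positive Jurkat cells, FACS-sorted after compound exposure, with degron abundance counted by next-generation sequencing.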

Sequence	log2 fold change of degron read counts [1]	log2 fold change of degron read counts [2]	log2 fold change of degron read counts [3]	log2 fold change of degron read counts (compound: thalidomide)
FECEICGHGFTQKGNLLRHIKL [46F_47E_49E_50I_52G_53H_54G_55F_67L_, Q9UKT9]	-3.39	-3.7	-2.59	-2.45
FTCEICGRLFTQKGNLLRHIKL [46F_47T_49E_50I_52G_53R_54L_55F_67L_, Q9UKT9]	-2.87	-2.3	-0.938	-0.343
LWCNQCGFPCTQKGNLLRHIKL [46L_47W_49N_50Q_52G_53F_54P_55C_67L_, Q9UKT9]	-0.74	-1.09	-1.33	-1.27
FYCPQCGAWFTQKGNLLRHIKL [46F_47Y_49P_50Q_52G_53A_54W_55F_67L_, Q9UKT9]	-0.595	-1.07	-0.405	-1.33
FECNVCGAHFTQKGNLLRHIKL [46F_47E_49N_50V_52G_53A_54H_55F_67L_, Q9UKT9]	-2.58	-2.72	-0.566	-0.594
FLCDVCGACFTQKGNLLRHIKL [46F_47L_49D_50V_52G_53A_54C_55F_67L_, Q9UKT9]	-1.03	-2.05	0.211	-0.875
FWCPICGREFTQKGNLLRHIKL [46F_47W_49P_50I_52G_53R_54E_55F_67L_, Q9UKT9]	0.147	-0.132	1.23	-0.495
FLCPVCGAGFTQKGNLLRHIKL [46F_47L_49P_50V_52G_53A_54G_55F_67L_, Q9UKT9]	1.38	0.0992	1.5	0.959
FVCPVCGATFTQKGNLLRHIKL [46F_47V_49P_50V_52G_53A_54T_55F_67L_, Q9UKT9]	-1.12	1.27	1.62	2.01
FNCPVCGATFTQKGNLLRHIKL [46F_47N_49P_50V_52G_53A_54T_55F_67L_, Q9UKT9]	1.23	-0.0199	1.21	0.0692
FMCPVCGATFTQKGNLLRHIKL [46F_47M_49P_50V_52G_53A_54T_55F_67L_, Q9UKT9]	-1.09	0.0816	1.9	1.06
FCCPVCGATFTQKGNLLRHIKL [46F_47C_49P_50V_52G_53A_54T_55F_67L_, Q9UKT9]	1.17	1.86	2.81	2.11
FKCPVCGATFTQKGNLLRHIKL [46F_47K_49P_50V_52G_53A_54T_55F_67L_, Q9UKT9]	-1.61	-2.57	-2.5	-0.961
FFCPVCGATFTQKGNLLRHIKL [46F_47F_49P_50V_52G_53A_54T_55F_67L_, Q9UKT9]	2.59	3.54	1.59	1.17
FWCPVCGATFTQKGNLLRHIKL [46F_47W_49P_50V_52G_53A_54T_55F_67L_, Q9UKT9]	2.12	3.45	1.55	0.523
FQCPVCGATFTQKGNLLRHIKL [46F_47Q_49P_50V_52G_53A_54T_55F_67L_, Q9UKT9]	0.396	2.89	2.57	3.79
FDCPVCGATFTQKGNLLRHIKL [46F_47D_49P_50V_52G_53A_54T_55F_67L_, Q9UKT9]	1.07	-0.459	0.762	1.24
FECPVCGATFTQKGNLLRHIKL [46F_47E_49P_50V_52G_53A_54T_55F_67L_, Q9UKT9]	-0.45	-0.774	1.74	2.82
FGCPVCGATFTQKGNLLRHIKL [46F_47G_49P_50V_52G_53A_54T_55F_67L_, Q9UKT9]	3.66	2.4	2.06	1.12
FLCPVCGATFTQKGNLLRHIKL [46F_47L_49P_50V_52G_53A_54T_55F_67L_, Q9UKT9]	-1.39	-1.44	0.984	1.09
